These results are taken from PubChem BioAssay (NCI).

Structures are written as SMILES. About 83,000 compounds went through this panel and 20% of them were active in at least one assay; those are over-represented in the sample as a whole.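 Growth was measured after 48 h exposure to one concentration of compound in 96-well plates. Values under 10 count as active.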 A number with no mark means an inactive call. The source made the active and inactive calls.

What all share (assay): NCI-60 one-dose screen, 48 h (100 = growth as untreated, 0 = no growth, -100 = all killed)
Common to all, as to conditions: 10 µM

Assay [1] deals with K-562 leukemia.
In assay [2] the test system is MALME-3M melanoma.
Assay [3] deals with MDA-MB-231 breast.
In assay [4] the test system is RXF 393 renal.
For assay [5], the system named is SF-268 CNS.
Assay [6] has as its system SF-295 CNS.
Assay [7] concerns SF-539 CNS.
For assay [8], the system named is UACC-257 melanoma.
The subject of assay [9] is M14 melanoma.
The test system of assay [10] is HCT-15 colon.
Assay [11] has as its system HT29 colon.
The test system of assay [12] is SNB-75 CNS.
For assay [13], the system named is SNB-19 CNS.
The subject of assay [14] is U251 CNS.
For assay [15], the system named is PC-3 prostate.
Assay [16] deals with SK-MEL-5 melanoma.
Assay [17] concerns UACC-62 melanoma.
Assay [18] concerns LOX IMVI melanoma.
Assay [19] relates to SK-MEL-28 melanoma.
In assay [20] the test system is SK-MEL-2 melanoma.

For the compound `O=C(CSSCC(=O)c1ccc(Cl)cc1)c1ccc(Cl)cc1`, the growth in assay [1] was 52.9%; in assay [2], 39.7%; in [3] it was 92.8%; in [4], 99.7%; in [5], 61%; in [6], 35.9%. Besides, the growth was 68.4% in [7]; 59.2% in [8]; 82.2% in assay [9]; 87.2% in [10]; 92.6% in [11]; 62% in assay [12]. In addition, the growth in [13] is 52.8%; in [14], 53.7%; in [15] it was 61.1%; in assay [16], 29.7%; in assay [17], 57.8%; in assay [18], 40.7%. Besides, the results for the growth in assay [19] and in [20] were 59.5% and 79.5%, respectively.

As to `C#Cc1ccc(-n2c(/C=C/c3ccc(O)c(OC)c3)nc3ncccc3c2=O)cc1`, the growth in assay [1] is 80%; in assay [2] it was 95%; in assay [3], 98.5%; in assay [4], 100%; in [5] it was 95%; in assay [6], 104%. Also, the growth in assay [7] is 97.2%; in assay [8], 87.8%; in assay [9] it was 101%; in assay [10], 90.5%; in assay [11] it was 112%; in [12] it was 55.9%. In addition, the growth in assay [13] is 96.2%; in assay [14], 94.1%; in assay [15], 81.2%; in assay [16], 94.2%; in assay [17], 104%; in assay [18], 93.5%. Further, the values for the growth in [19] and in assay [20] were 97.9% and 85.7%, respectively.

Turning to `COc1ccc(NC2=NC(C)(CO)CS2)cc1` (stereo not given), the growth in assay [1] is 98.7%; in assay [2], 112%; in assay [3], 97.5%; in assay [4], 130%; in [5], 103%; in assay [6], 109%. In addition, the growth was 89.7% in [7]; -25.7% (active) in [8]; 101% in assay [9]; 90.3% in assay [10]; 105% in [11]; 83.5% in [12]. The growth in assay [13] is 103%; in assay [14], 101%; in assay [15], 82.2%; in [16], 96.3%; in [17], 96.1%; in assay [18], 95.7%. The growth in assay [19] was 106%; in assay [20] it was 108%.

As to `COc1ccc(-c2cc(/C=C/C(=O)c3cc(OC)c(OC)c(OC)c3)[nH]n2)cc1OC`, the growth is 5.1% (active) in [1]; -17.5% (active) in assay [2]; -25.3% (active) in assay [3]; -16.9% (active) in assay [4]; -45.7% (active) in assay [5]; 29.1% in assay [6]. In addition, the growth in assay [7] was -51.4% (active); in assay [8] it was 69.6%; in assay [9], 53.2%; in [10] it was -15.5% (active); in assay [11], -53.9% (active); in assay [12] it was 17.8%. The growth is 25.5% in assay [13]; -77.6% (active) in assay [14]; 24.7% in assay [15]; 27.4% in [16]; 50.8% in assay [17]; -79% (active) in assay [18]. Further, the figures for the growth in assay [19] and in [20] were -66.8% (active) and 69.9%, respectively.

For the compound `COc1ccc(-c2cc(/C=C3\C(=O)Nc4ccc(Cl)cc43)[nH]n2)cc1OC`, the growth was 100% in [1]; 87.3% in [2]; 79.6% in assay [3]; 88.5% in assay [4]; 85.8% in assay [5]; 99.6% in assay [6]. The growth in assay [7] was 82.2%; in assay [8], 132%; in [9] it was 101%; in assay [10], 77.5%; in [11] it was 93.5%; in assay [12], 64.2%. For the same compound, the growth in assay [13] is 90.9%; in [14], 95.2%; in assay [15], 88.4%; in assay [16], 73%; in assay [17], 95.9%; in assay [18] it was 90.5%. Further, the growth was 99.3% in [19] and 99.5% in assay [20].

For the compound `COc1ccc(/C=C2/CN(C(=O)c3ccc(C)cc3)C/C(=C\c3ccc(OC)cc3)C2=O)cc1`, the growth in assay [1] was 23.7%; in [2], 91.4%; in assay [3], 87.1%; in assay [4], 92.3%; in assay [5] it was 87.4%; in assay [6], 85.2%. Besides, the growth in assay [7] is 102%; in assay [8], 98.1%; in [9], 69.4%; in [10] it was 91.3%; in [11], 32.9%; in [12] it was 82.7%. The growth in [13] was 98.5%; in assay [14], 89.4%; in assay [15], 68.6%; in assay [16] it was 89.1%; in assay [17], 86.4%; in assay [18] it was 42.1%. Moreover, the growth in assay [19] is 116%; in [20] it was 95.1%.

As to `CC(C)(C#N)Nc1ccccc1`, the growth is 102% in [1]; 104% in [2]; 100% in [3]; 101% in assay [4]; 113% in [5]; 77.7% in assay [6]. Moreover, the growth in assay [7] was 96.2%; in assay [8], 98.5%; in assay [9] it was 107%; in assay [10], 99%; in [11], 99.5%; in assay [12] it was 79.5%. Further, the growth in assay [13] is 98.9%; in [14], 95.4%; in assay [15] it was 108%; in assay [16], 107%; in [17], 98.5%; in [18] it was 97.8%. Further, the results for the growth in [19] and in assay [20] were 111% and 109%, respectively.

`O=C1C(=O)c2ccccc2C(O)=C1CCCc1ccc(C2CCCCCC2)cc1`: the growth in assay [1] was 23.7%; in [2], 13.5%; in assay [3] it was 68.4%; in assay [4], 68.1%; in assay [5] it was 53.9%; in [6], -0.205% (active). Further, the growth in assay [7] is 37.9%; in assay [8], 44%; in [9], 49.3%; in [10], 25.2%; in [11], 28.5%; in [12] it was 49.3%. The growth in assay [13] is 52.8%; in assay [14], 46.1%; in assay [15], 20.9%; in assay [16], 25.2%; in assay [17] it was 46.6%; in [18], 16.5%. The figures for the growth in assay [19] and in [20] were 49.7% and 88.1%, respectively.
